Test results published in the supplement of paper PMC6555819.

Key:
Experiment in all cases: PBM binding z-score (relative to random genomic background probes); higher = stronger binding; sequences stand for … in GC…GCGATTGACAGCGTAGAATGAAGG
[1] = system: FXR:RXRa (NR concentration 270 nM, RXRa partner concentration 90 nM)
How it was run: (§1)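 Binding z-scores were set against random background probes. The data came from custom Agilent 4×180K protein-binding microarrays carrying double-stranded probes with 34-nt variable regions, incubated 1 h with ligand-free nuclear receptor dimers. Partner-specific antibodies detected binding, and scanned fluorescence was regression-normalized.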

[2] = system: LXRa:RXRa (NR concentration 270 nM, RXRa partner concentration 90 nM)
How it was run: as §1

[3] = system: LXRa homodimer (NR concentration 270 nM)
How it was run: as §1

[4] = system: LXRb:RXRa (NR concentration 270 nM, RXRa partner concentration 90 nM)
How it was run: as §1

[5] = system: LXRb homodimer (NR concentration 270 nM)
How it was run: as §1

[6] = system: PPARa:RXRa (NR concentration 270 nM, RXRa partner concentration 90 nM)
How it was run: as §1

[7] = system: PPARg:RXRa (NR concentration 180 nM, RXRa partner concentration 90 nM)
How it was run: as §1

[8] = system: PPARg:RXRa 270nM:90nM, anti-RXR (NR concentration 270 nM, RXRa partner concentration 90 nM)
How it was run: as §1

[9] = system: PPARg:RXRa 30nM:10nM, anti-RXR (NR concentration 30 nM, RXRa partner concentration 10 nM)
How it was run: as §1

[10] = system: PPARg:RXRa 90nM:30nM, anti-RXR (NR concentration 90 nM, RXRa partner concentration 30 nM)
How it was run: as §1

| Sequence | PBM binding z-score [1] | PBM binding z-score [2] | PBM binding z-score [3] | PBM binding z-score [4] | PBM binding z-score [5] | PBM binding z-score [6] | PBM binding z-score [7] | PBM binding z-score [8] | PBM binding z-score [9] | PBM binding z-score [10] |
| --- | --- | --- | --- | --- | --- | --- | --- | --- | --- | --- |
| CCTAGCAGGCCAATCTGGGGCACTCAAGGCTTGA | -0.393 | -0.285 | -0.624 | -0.768 | -1.24 | 0.967 | 0.549 | 0.547 | -0.732 | -0.289 |
| CCGACTGGCGCAGAAAGGTTACCATACCATCCGG | 0.0917 | 0.658 | -0.132 | 0.749 | -1.07 | 1.8 | 0.613 | 1.16 | -0.315 | 0.337 |
| ACTCGAAGGACAAAGGTCAGAGCTACGCCAGTGA | 4.03 | 3.98 | 1.41 | 3.57 | 0.35 | 4.95 | 6.73 | 6.23 | 5.02 | 6.39 |
| CCGACTGGGGCATAAGGTTACCTTAAGCCAGCCC | 0.144 | 2.16 | -0.305 | 0.631 | -1.36 | 1.9 | 2.04 | 3.18 | 0.872 | 2.64 |
| TAGCCTAGCTCATTGGGCCAGTATAGTACGCATC | -0.7 | -0.917 | -0.393 | -0.751 | -0.9 | -0.564 | 0.238 | -0.576 | -0.321 | -0.323 |
| TAGCCTAGGTCAGTGGGCCAGTATAGTACGCATC | 0.672 | 0.503 | -0.786 | 0.274 | -0.999 | 2.11 | 2.47 | 2.57 | 0.337 | 1.47 |
| ATATGTAGGTTAGCTTGGGTCATTCAGACTAGGC | 2.44 | 5.2 | 0.866 | 2.43 | 0.362 | 3.42 | 3.84 | 3.34 | 1.32 | 2.41 |
| CTACCAAGGTGAATAAGGTCGTTGATTACTATTC | 1.18 | 1.3 | 0.402 | 1.58 | -0.326 | 2.22 | 0.631 | 1.01 | 0.203 | 0.602 |
| TCTATTAGTTGATTAGGGCACCCGAAACAGCGGA | 0.613 | 0.698 | 0.336 | 0.367 | 0.572 | 0.646 | 0.343 | 1.83 | 3.73 | 2.91 |
| GCTCGTAGGACAAGGTCAGAGCTTTGTCCGTAGA | 1.45 | 1.74 | -0.722 | 1.25 | -0.639 | 2.44 | 0.258 | 1.16 | -0.473 | 0.455 |
| CCTCGGAGGACAGAAGGTCTGAGCTGTCCGCTTT | -0.434 | -0.47 | -0.775 | -1.15 | -1.31 | -0.68 | -0.853 | -0.655 | -1.15 | -1.14 |
| TGAGTGAGGTTAAAGATCAGGGAACGTGGCGTCG | 2.78 | 2.38 | -0.367 | 1.88 | 1.13 | 4.05 | 3.48 | 4.58 | 2.61 | 3.92 |
| TTACCAAGGTGAGCTGAGGTCGTTAATCCAACTC | 1.47 | 0.747 | -0.294 | 0.852 | -1.14 | 1.4 | 0.0208 | 0.655 | 0.0433 | 0.306 |
| AATACAGGGTAATCGTAGGCCAGAGTACGCACAG | 0.175 | 1.34 | -0.0914 | 0.309 | -0.0115 | 0.447 | 1.25 | 0.792 | 0.499 | 0.377 |
| ACTATTAGTTGACTTAGGGCAACAGATACGACGC | 0.0788 | 0.0659 | 0.494 | 0.0147 | 0.162 | -0.0178 | 0.94 | 0.32 | 0.494 | 0.163 |
| GCATATAGGTAAGACAAGGTGAAAGTCCGATTGT | 0.406 | -0.0572 | -0.498 | -0.135 | -0.674 | 1.06 | 0.917 | 0.84 | 0.112 | 0.746 |
| CTACCGAGGTGAACAAGGTCGTTGATTACTATTC | 1.49 | 1.66 | 0.107 | 2.37 | -0.186 | 3.16 | 1.79 | 1.8 | 0.0798 | 0.754 |
| TCTTGAAGATCAAGCAGGTTAAGAAAGCCTGAGT | 0.132 | 0.199 | -0.36 | 0.402 | -0.998 | 0.437 | -0.324 | 1.11 | 2.96 | 1.74 |
| CCTATTAGGTGACCATAAGGGCAACCGAAGCTCG | 0.883 | 0.519 | -0.266 | 0.209 | -0.299 | 1.81 | 1.73 | 1.56 | 0.344 | 0.657 |
| CCAGATAGGTGAAAGGTAACTCAGTCTGGTACGC | 0.688 | 0.694 | 0.0245 | 1.14 | -0.143 | 4.2 | 7.95 | 7.54 | 7.57 | 7.93 |
| GCGACTGGGGCATCAGCAGGTTACCATGACTTAA | -0.337 | -0.256 | -0.454 | 0.309 | -1.08 | 0.903 | 0.918 | 0.462 | -0.743 | -0.0721 |
| TCTTGTAGATCAGCCGGTTAAGAAAGCTGGCCAA | -0.161 | 0.143 | -0.223 | 0.0561 | -0.394 | 0.168 | -0.791 | 1.24 | 2.52 | 1.74 |
| AGTCAAAGTTCACTAGGTAGCGTAAGATTCAGCT | 5.23 | 5.4 | 3.04 | 2.9 | 0.743 | 4.13 | 6.27 | 6.17 | 2.76 | 5.22 |
| CCGACTGGGGCTAGGTTACCATAACGCACAGCCA | -0.553 | -0.225 | -0.483 | -0.184 | -0.938 | -0.107 | 0.784 | 0.0405 | -0.564 | -0.369 |
| CCTTACGGGTCACTGACAGGTTATACCATTTGGA | 4.86 | 4.42 | 0.698 | 3.61 | -0.46 | 5.07 | 4.22 | 4.39 | 1.45 | 3.05 |
